The values below come from PubChem BioAssay (NCATS).

Results filed as inconclusive are left out. Entries that show only a call come without a potency. Activity calls are given as the source filed them. Calls follow the shape of the dose curve; as a rule, active = well fitted curve in the direction sought with a large enough effect; inconclusive = small, poorly fitted or top-dose-only effect, or another doubt; inactive = no such curve, though single readings can be large; an effect the other way counts as inactive or inconclusive.

Assay [1] addresses Glutaminase kidney isoform, mitochondrial (Homo sapiens) (UniProt O94925). Nature of the assay: qHTS for Inhibitors of Glutaminase (GLS): LOPAC Validation (AID 624146). Also: nearly all actives have a fitted effect of over 60% in size. Also: potency is read from the fitted curve at half-maximal effect. The gist of the method: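 Assay buffer: 45 mM KH2PO4 pH 8.2, 0.02% Tween-20. hKGA acts on L-glutamine (1 mM solution added); product glutamate is reported by an oxidase/peroxidase Amplex Red coupling, with fluorescence taken at baseline and 30 min.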
On the technique in general: qHTS replaces the single test concentration by a dilution series.

A short description of assay [2]: qHTS of Trypanosoma Brucei Inhibitors: LOPAC Validation (AID 624147). In outline:
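ADP (130 uM final) triggers the TbPYK reaction after compound addition; incubation is 45 min at room temperature. Kinase-Glo Plus is then added and luminescence imaged. Normalized data are fitted to concentration-effect curves.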

Assay [3] addresses Glucagon-like peptide 1 receptor (Homo sapiens) (UniProt P43220). Nature of the assay: qHTS of GLP-1 Receptor Agonists: LOPAC Validation (AID 624148).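 Also: luminescence from a luciferase reporter switched on by cAMP; higher luminescence signal means agonism.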 The gist of the method: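 Agonism scored as increased luciferase luminescence driven by cAMP in HEK293 clones carrying GLP-1R. Cells settled 12 hours, received compound for 4-6 hr at 37 deg C, 5% CO2, and were read after 12 min detection reagent at RT.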

Assay [4] is described as follows: qHTS of Nrf2 Activators: LOPAC Validation (AID 624149). In outline:
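ARE reporter activation measured in AREc32 firefly luciferase cells after 24 hr compound exposure; Steady-Glo luminescence.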

Glucagon-like peptide 1 receptor (Homo sapiens), sequence (P43220 whole entry, looked up): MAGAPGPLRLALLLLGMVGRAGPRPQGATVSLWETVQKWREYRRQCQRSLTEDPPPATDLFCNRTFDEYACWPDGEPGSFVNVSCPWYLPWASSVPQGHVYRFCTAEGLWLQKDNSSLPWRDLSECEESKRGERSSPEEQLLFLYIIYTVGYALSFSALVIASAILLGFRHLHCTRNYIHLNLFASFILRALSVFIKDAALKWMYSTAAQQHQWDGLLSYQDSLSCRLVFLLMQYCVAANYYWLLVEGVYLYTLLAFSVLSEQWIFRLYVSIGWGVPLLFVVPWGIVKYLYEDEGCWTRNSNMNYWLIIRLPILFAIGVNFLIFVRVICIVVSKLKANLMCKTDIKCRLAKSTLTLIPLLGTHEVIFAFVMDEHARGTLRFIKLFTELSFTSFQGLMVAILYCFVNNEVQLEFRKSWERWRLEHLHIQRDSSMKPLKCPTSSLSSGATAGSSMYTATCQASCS
Glutaminase kidney isoform, mitochondrial (Homo sapiens), sequence (O94925 whole entry, looked up, canonical isoform): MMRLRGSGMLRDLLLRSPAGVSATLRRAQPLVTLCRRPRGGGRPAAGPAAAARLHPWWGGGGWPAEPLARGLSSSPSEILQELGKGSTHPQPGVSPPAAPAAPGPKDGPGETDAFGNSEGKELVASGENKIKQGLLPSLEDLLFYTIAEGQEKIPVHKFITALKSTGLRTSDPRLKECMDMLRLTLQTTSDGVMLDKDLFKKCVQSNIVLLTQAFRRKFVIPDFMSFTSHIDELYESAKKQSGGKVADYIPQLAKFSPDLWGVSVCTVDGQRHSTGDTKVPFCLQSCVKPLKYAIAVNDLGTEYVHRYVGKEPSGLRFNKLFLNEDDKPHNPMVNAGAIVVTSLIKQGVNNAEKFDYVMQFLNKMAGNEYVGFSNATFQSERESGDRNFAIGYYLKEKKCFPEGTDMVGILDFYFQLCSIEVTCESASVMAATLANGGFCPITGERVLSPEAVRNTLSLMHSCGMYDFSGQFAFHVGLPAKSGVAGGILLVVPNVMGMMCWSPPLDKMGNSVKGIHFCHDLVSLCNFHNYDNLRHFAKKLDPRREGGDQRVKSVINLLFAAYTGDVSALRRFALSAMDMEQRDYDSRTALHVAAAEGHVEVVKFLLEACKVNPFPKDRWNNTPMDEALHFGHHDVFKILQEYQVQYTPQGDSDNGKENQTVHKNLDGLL

`CCCCN1CCC(n2c(=O)[nH]c3ccccc32)CC1`: the Potency result in assay [1] and in assay [2] was “inactive” in each case. Besides, the outcome in assay [3] and in assay [4] was inactive.
For `C=CC(=O)c1ccc(CCCCCC)cc1`, the Potency result in assay [1] and in assay [2] was “inactive” throughout. The outcome in assay [3] and in assay [4] was inactive.
With `CN1CCc2cccc3c2C1Cc1ccc(O)c(O)c1-3` (stereo not given), the Potency in assay [1] is 4.47 µM (active). Also, the compound was called inactive in assay [3] and in assay [4].
For `CN(C)CCCO[C@@H]1[C@H]2OC(C)(C)O[C@H]2O[C@@H]1[C@H](O)CO`, the Potency result in assay [1] and in assay [2] was “inactive” in each case. In addition, the call in assay [3] and in assay [4] was inactive.
Consider `CC(C)(C=O)Cc1cc(C(C)(C)C)c(O)c(C(C)(C)C)c1`, for which, in assay [1], the Potency was 2.51 µM (active). Also, in assay [2], the Potency result is “inactive”. In addition, the compound was called inactive in assay [3] and in assay [4].
For the compound `COc1cccc(OC)c1OCCNCC1COc2ccccc2O1` (stereo not given), the Potency entry in assay [1] and in assay [2] was “inactive” in each case. Besides, the compound was classed as inactive in assay [3] and in assay [4].
On to `NC[C@H]1O[C@@H](n2cnc3c(N)ncnc32)[C@H](O)[C@@H]1O`, for which the Potency entry in assay [1] and in assay [2] was “inactive” throughout. Besides, the result in assay [3] and in assay [4] was inactive.
`CCCCCCCCCCCCCCCC(=O)OC(CC(=O)O)C[N+](C)(C)C` (stereo not given): the Potency result in assay [1] and in assay [2] was “inactive” in each case. For the same compound, the result in assay [3] and in assay [4] was inactive.
On to `O=[N+]([O-])c1ccc(CSc2ncnc3c2ncn3[C@@H]2O[C@H](CO)[C@@H](O)[C@H]2O)cc1`, for which the Potency result in assay [1] and in assay [2] was “inactive” throughout. In addition, the compound was classed as inactive in assay [3] and in assay [4].
As to `Cc1cc(NC2CCCCC2)nc(-n2nc(C)cc2C)n1`, the Potency entry in assay [1] and in assay [2] was “inactive” each time. The result in assay [3] and in assay [4] was inactive.
As for `Nc1nc(Cl)nc2c1ncn2[C@@H]1O[C@H](CO)[C@@H](O)[C@H]1O`, the Potency entry in assay [1] and in assay [2] was “inactive” in each case. Besides, in assay [4], the compound was classed as inactive.
As for `CNC(=O)[C@H]1O[C@@H](n2cnc3c(NCc4cccc(I)c4)ncnc32)[C@H](O)[C@@H]1O`, the Potency result in assay [1] and in assay [2] was “inactive” in each case. Moreover, the compound was called inactive in assay [4].
